# From the supplement of paper PMC8387472
# ± gives the standard deviation of the averaged measurements.
# Test system: mESC LDLR-Dup GFP reporter (SpCas9 MH-deletion repair)
# Assay: fraction of GFP+ cells relative to DMSO control (fold change); higher = more MH-deletion repair to in-frame LDLR (or more editing)
# Conditions: 2 µM; 7 days post-transfection
row,SMILES,fraction of GFP+ cells
1,O=C(NCCN1CCOCC1)Nc1ccc(C(=O)/C=C/c2cccc(N3CCOCC3)n2)cc1,1.18 ± 0.16
2,COc1ccc(CCNCc2ccc(OCc3ccc(Cl)nc3)c(OC)c2)cc1OC,1.56 ± 0.28
3,Cc1n[nH]c2ncc(C(=O)N3CCC[C@H]3c3ccc(Cl)cc3)cc12,1.35 ± 0.069
4,CC1=CC(=O)c2ccccc2C1=O [Menadione],1.27 ± 0.36
5,COc1cc(Cc2cnc(N)nc2N)cc(OC)c1OC [Trimethoprim],0.773 ± 0.079
6,C#Cc1cccc(Nc2ncnc3cc(OC)c(OCCCCCCC(=O)NO)cc23)c1,0.66 ± 0.054
7,C=C(C)[C@@H]1CC[C@]2(C(=O)O)CC[C@]3(C)[C@H](CC[C@@H]4[C@@]5(C)CC[C@H](O)C(C)(C)[C@@H]5CC[C@]43C)[C@@H]12 [Betulinic acid],0.997 ± 0.13
8,CNC(=O)c1nn(C)c2c1C(C)(C)Cc1cnc(Nc3ccc(N4CCN(C)CC4)cc3)nc1-2,0.352 ± 0.06
9,Cc1cccc(Nc2cc(Cl)nc(SCC(=O)O)n2)c1C,1.56 ± 0.58
10,O=c1ccc2cc3ccoc3cc2o1 [Psoralen],1.11 ± 0.41
11,Cc1nc(N)sc1-c1ccnc(Nc2ccc(N3CCOCC3)cc2)n1,0.334 ± 0.28
12,Nc1nc(N)c(N=O)c(OCC2CCCCC2)n1,0.999 ± 0.11
13,CO[C@H]1/C=C/O[C@@]2(C)Oc3c(C)c(O)c4c(O)c(c(/C=N/N5CCN(C)CC5)c(O)c4c3C2=O)NC(=O)/C(C)=C\C=C\[C@H](C)[C@H](O)[C@@H](C)[C@@H](O)[C@@H](C)[C@H](OC(C)=O)[C@@H]1C [Rifampin],2.38 ± 0.52
14,O=C(O)c1cn(C2CC2)c2cc(N3CCNCC3)c(F)cc2c1=O [Ciprofloxacin],1.01 ± 0.28
